A selection: hits, their analogues and other compounds. The true share with any hit is near 5.1%.
CRFBP-R2 block = antagonists of CRF-binding protein/CRF-R2 receptor complex | HEK293 CRF-R2/CRF-BP, CRF-induced calcium fluorescence | inhibition, % at 11.8 µM | 350,000 tested, 0.59% active | AID 588475;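 active = inhibition of the ligand-induced calcium signal above about 50% at the single tested concentration, limit read from the data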
MPTP block = permeability transition pore inhibition; AID 602449; inhibition, % at 10 µM; isolated mouse mitochondria, Ca2+ swelling absorbance, 30 min; 360,000 tested, 1.4% active;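 active = inhibition of 50% or more, scaled per plate between neutral and stimulator controls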
GRIN3A LBD mod = NR3A (human) ligand-binding domain modulation; Tm shift relative to glycine control, % at 25 µM; 340,000 tested, 2.5% active; NR3A LBD differential scanning fluorimetry, Tm shift; 0% = protein alone, 100% = glycine-bound protein; AID 1259313;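 active = melting temperature shift of at least 10% of the positive control shift, at one fixed dose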
CRFBP-R2 agonist = agonists of human CRF-binding protein/CRF-R2 receptor complex; HEK293 CRF-R2/CRF-BP, calcium dye fluorescence (FLIPR); percent of saturating CRF peptide response; activation, % at 13.2 µM; 350,000 tested, 0.46% active; AID 588473;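 active = activation of at least 50%, plus an integration ratio under a set limit after plate pattern correction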
ANO1 activ = mouse TMEM16A channel activation, primary screen. HEK293 TMEM16A/YFP-H148Q/I152L, iodide quench fluorescence; stronger effect = lower value. B-score at 10 µM. 340,000 tested, 0.3% active. AID 623877;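 active = fluorescence-ratio B-score plate-corrected deviation score at least 3 library SD below zero, with starting fluorescence score within 5 deviations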;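 note: channel opened by trigger with iodide after compound preincubation; score built on the fluorescence ratio of max minus min over baseline; more negative score means more quench and so TMEM16A activation or potentiation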
Target sequence (Q8BHY3 whole entry, looked up): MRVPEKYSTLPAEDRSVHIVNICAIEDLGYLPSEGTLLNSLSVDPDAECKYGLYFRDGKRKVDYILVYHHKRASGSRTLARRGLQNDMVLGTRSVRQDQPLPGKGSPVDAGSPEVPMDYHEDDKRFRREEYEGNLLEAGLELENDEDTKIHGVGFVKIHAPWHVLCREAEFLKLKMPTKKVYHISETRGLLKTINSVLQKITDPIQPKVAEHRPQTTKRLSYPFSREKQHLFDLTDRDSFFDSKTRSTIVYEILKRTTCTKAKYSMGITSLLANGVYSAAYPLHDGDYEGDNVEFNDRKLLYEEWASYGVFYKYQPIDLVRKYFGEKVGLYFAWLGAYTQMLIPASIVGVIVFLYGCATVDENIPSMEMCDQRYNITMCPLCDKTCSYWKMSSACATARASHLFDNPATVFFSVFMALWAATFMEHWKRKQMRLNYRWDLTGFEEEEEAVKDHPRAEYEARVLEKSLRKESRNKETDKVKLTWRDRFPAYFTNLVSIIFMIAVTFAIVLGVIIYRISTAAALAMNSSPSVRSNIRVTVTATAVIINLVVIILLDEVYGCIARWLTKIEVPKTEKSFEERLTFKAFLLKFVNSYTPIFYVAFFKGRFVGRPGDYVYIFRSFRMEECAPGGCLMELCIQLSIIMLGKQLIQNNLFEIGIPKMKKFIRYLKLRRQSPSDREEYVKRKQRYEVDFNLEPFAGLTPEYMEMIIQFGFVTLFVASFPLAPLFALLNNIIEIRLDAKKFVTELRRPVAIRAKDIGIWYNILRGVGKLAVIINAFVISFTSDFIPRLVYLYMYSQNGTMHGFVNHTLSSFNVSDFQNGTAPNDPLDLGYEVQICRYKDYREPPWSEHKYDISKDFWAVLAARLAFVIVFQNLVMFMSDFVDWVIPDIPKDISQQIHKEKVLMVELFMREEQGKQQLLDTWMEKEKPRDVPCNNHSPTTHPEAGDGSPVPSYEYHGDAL
TMEM16A inh = blocks the mouse calcium-activated chloride channel TMEM16A. HEK293 TMEM16A/YFP iodide influx fluorescence, ionomycin. normalized B-score (activity score, 25-100; higher = stronger inhibition) at 10 µM. 310,000 tested, 1.2% active;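 active = ratio plate-corrected score three or more library SD toward inhibition, starting fluorescence score within five deviations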;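 note: score derived from kinetic fluorescence span divided by baseline fluorescence per well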
Numbers stand for hits; n = inactive; x = no result shown.

SMILES	CRFBP-R2 block	MPTP block	GRIN3A LBD mod	CRFBP-R2 agonist	ANO1 activ	TMEM16A inh
Nc1ccc2c(Cl)cc(Cl)cc2c1	n	n	x	n	x	x
O=C(COc1ccccc1Br)c1ccc2c(c1)OCO2	n	n	n	n	n	n
COc1cc(/C=C2\SC(=Nc3ccc(O)cc3)NC2=O)cc(OC)c1O	n	n	13	n	-4.7	n
O=C(Cn1c2ccccc2c2nc3n(c(=O)c21)CCS3)Nc1ccccc1	n	n	n	n	-32	n
COc1ccccc1-c1ccc(Nc2cccc(C(C)=O)c2)nn1	n	n	11	n	x	n
Cc1cc([N+](=O)[O-])nn1CCCC(=O)Nc1sc2c(c1C(N)=O)CCCC2	n	n	16.8	n	n	n
CC(C)(C)Nc1nc(SCC(=O)Nc2ccccc2Cl)nc(N2CCOCC2)n1	n	n	17	n	n	n
COc1cc(NC(=O)COc2ccc(Cl)cc2)ccc1-c1cc2ccccc2oc1=O	n	n	10.2	n	n	n
Cn1c(=O)c2c(ncn2CC(O)CNc2ccc(Br)cc2)n(C)c1=O (configuration not stated)	n	n	23	n	n	n
COc1ccc(OCc2nc3ccc(S(=O)(=O)Nc4ccccc4Cl)cc3[nH]2)cc1	n	n	n	n	n	n
Cc1ccc(NC(=O)COC(=O)CCC(=O)c2cccs2)c(Br)c1	59.1	n	n	n	n	x
O=C(O)c1cc(-c2c[nH]c3ccccc23)nc2ccc3ccccc3c12	n	n	10.9	n	n	n
CCN(CC)S(=O)(=O)c1cc(C(=O)OC(C)C(=O)NCc2ccco2)ccc1C (configuration not stated)	n	n	n	n	n	x
CCOC(=O)c1c(S(=O)(=O)NCC(=O)N2CCN(c3ccccc3)CC2)c(C)n(C)c1C	n	n	n	n	n	n
CC1CN(C(c2ccco2)c2sc3ncnn3c2O)CC(C)O1 (configuration not stated)	82	n	n	n	n	n
CC(=O)Nc1cccc(NC(=O)C2CC(=O)N(C3CCCCC3)C2)c1 (configuration not stated)	n	n	n	n	n	n
COC(=O)C1CCN(C(=O)COC(=O)c2cc([N+](=O)[O-])ccc2N2CCOCC2)CC1	105	n	n	n	n	x
CC(C)(C)C(=O)NCc1ccc(C(=O)CN2C(=O)NC3(CCCC3)C2=O)s1	n	n	n	n	n	x
O=c1c(/C=N/Nc2ccccc2)c(Sc2nnnn2-c2ccccc2)nc2ccccn12	n	n	16	99	n	x
CCCCC1=CC2=CC(=O)C(C)(OC(=O)CC)C(=O)C2=CN1C(CO)CO (configuration not stated)	n	n	n	n	-5.81	n
Cc1cc2nc(C)n(CCCN)c2cc1C	54	n	n	n	n	n
C[C@H](CO)N1C[C@H](C)[C@@H](CN(C)S(=O)(=O)c2ccc(F)cc2)Oc2c(NC(=O)Cc3ccccc3)cccc2C1=O	n	n	n	n	x	x
CCc1ccc(CN(C)CC(=O)Nc2ccccc2[N+](=O)[O-])cc1	n	n	19	n	n	n
N#Cc1ccc(C(=O)Nc2cc(S(=O)(=O)Nc3ccc(Cl)cc3)ccc2N2CCCCC2)cc1	n	n	22	n	n	n
Cc1nn(CC(C)C)c(Cl)c1C(=O)N(c1ccc(Cl)cc1F)S(C)(=O)=O	n	n	n	n	n	n
SMILES	CRFBP-R2 block	MPTP block	GRIN3A LBD mod	CRFBP-R2 agonist	ANO1 activ	TMEM16A inh
CC(C)(C)OC1NS(=O)(=O)OCC1NCOC(Cl)(Cl)Cl (configuration not stated)	n	n	n	n	n	n
COc1ccc(NC(=O)/C(C#N)=C\c2ccc(N3CCOCC3)o2)cc1	n	n	n	223	n	n
C[C@H](NC(=O)[C@H]1N2C(=O)c3ccccc3C2SC1(C)C)C(=O)N1CCC[C@H]1C(=O)O (some centres not stated)	n	n	n	n	n	n
CCOC(=O)c1c(C)c(C)n(Cc2cccc(OC)c2OC)c1C	n	n	n	n	n	n
CCN(C[C@H]1N[C@@](C)(C(=O)OC)[C@H]2C(=O)N(Cc3ccccc3)C(=O)[C@@H]12)S(=O)(=O)c1ccccc1	n	n	n	n	x	x
Cc1sc2ncnc(N3CCC(C(=O)Nc4ccc(Cl)c(Cl)c4)CC3)c2c1C	n	n	11	n	n	x
COc1ccc(S(=O)(=O)NCCc2c[nH]c3ccc(Cl)cc23)cc1	n	n	35	n	n	n
CCCCNC(=S)N(C)/N=C/c1c(F)c(F)c(F)c(F)c1F	n	n	20	n	n	n
O=C(/C=C/c1cccc([N+](=O)[O-])c1)NCc1ccco1	n	n	n	n	n	n
COC(=O)c1ccc2nc(C3CCCCC3)c(Cc3ccc(OC)cc3C)n2c1	x	n	x	x	x	x
CCC(=O)c1ccc(N2CCN(C(=O)COc3ccccc3F)CC2)c(F)c1	n	n	n	n	n	n
Cc1ccc(Cn2cc(CN3CC(N4CCN(Cc5ccccc5F)CC4)CS3(=O)=O)nn2)cc1 (configuration not stated)	x	n	x	x	x	x
COc1ccc(NC(=O)c2ccc3c(c2)NC(=O)CS3)cc1	n	n	n	n	n	x
O=c1ccc2c(-c3ccccc3)c3ccc(O)cc3oc-2c1	n	n	n	178	n	n
COc1ccc2c(c1)sc1nc(-c3ccccc3)cn12	n	n	20.3	n	n	n
Cc1nc(SCC(=O)NCC2CCCO2)c2cc(-c3ccccc3)sc2n1 (configuration not stated)	n	n	n	n	n	x
CCOc1cc(/C=N\NC(=O)c2ccc(C)nc2)ccc1OC(=O)c1ccc(F)cc1	n	n	n	n	n	n
CSc1ccccc1C(=O)Nc1ccc2c(c1)CCC2	n	n	10	n	n	n
C/C(=N\NC(=O)CCc1ccccc1)C1C(=O)c2ccccc2C1=O	n	n	n	n	n	n
CCn1c(N2CCN(S(=O)(=O)c3ccc(F)cc3)CC2)nc2ccccc21	n	n	n	n	n	n
COc1cc(/C=C(/C#N)c2nc3ccccc3c(=O)[nH]2)ccc1O	n	n	n	68	n	n
CN(Cc1ccc(C(C)(C)C)cc1)C(=O)C1CSC2(C)CCC(=O)N12 (configuration not stated)	n	n	n	n	n	x
NC(=O)c1cc2cc(Br)ccc2oc1=NCc1ccccc1	n	n	n	n	-8.5	n
CC1=NOC(=O)/C1=C\c1ccc(-c2ccc(Cl)cc2Cl)o1	n	n	n	n	-6.6	x
Oc1ccc2ccccc2c1CNc1ccccc1	n	n	n	n	n	x
